Our source for the log2 fold change values is the supplement of paper PMC10849652.

About 8,800 targets were measured; listed, in parts, are those with a hit and a random draw of the rest. About 0.5% of all pairs of compound and target were hits.

Sequence of UniProt Q9HCS7 (Q9HCS7 whole entry, looked up): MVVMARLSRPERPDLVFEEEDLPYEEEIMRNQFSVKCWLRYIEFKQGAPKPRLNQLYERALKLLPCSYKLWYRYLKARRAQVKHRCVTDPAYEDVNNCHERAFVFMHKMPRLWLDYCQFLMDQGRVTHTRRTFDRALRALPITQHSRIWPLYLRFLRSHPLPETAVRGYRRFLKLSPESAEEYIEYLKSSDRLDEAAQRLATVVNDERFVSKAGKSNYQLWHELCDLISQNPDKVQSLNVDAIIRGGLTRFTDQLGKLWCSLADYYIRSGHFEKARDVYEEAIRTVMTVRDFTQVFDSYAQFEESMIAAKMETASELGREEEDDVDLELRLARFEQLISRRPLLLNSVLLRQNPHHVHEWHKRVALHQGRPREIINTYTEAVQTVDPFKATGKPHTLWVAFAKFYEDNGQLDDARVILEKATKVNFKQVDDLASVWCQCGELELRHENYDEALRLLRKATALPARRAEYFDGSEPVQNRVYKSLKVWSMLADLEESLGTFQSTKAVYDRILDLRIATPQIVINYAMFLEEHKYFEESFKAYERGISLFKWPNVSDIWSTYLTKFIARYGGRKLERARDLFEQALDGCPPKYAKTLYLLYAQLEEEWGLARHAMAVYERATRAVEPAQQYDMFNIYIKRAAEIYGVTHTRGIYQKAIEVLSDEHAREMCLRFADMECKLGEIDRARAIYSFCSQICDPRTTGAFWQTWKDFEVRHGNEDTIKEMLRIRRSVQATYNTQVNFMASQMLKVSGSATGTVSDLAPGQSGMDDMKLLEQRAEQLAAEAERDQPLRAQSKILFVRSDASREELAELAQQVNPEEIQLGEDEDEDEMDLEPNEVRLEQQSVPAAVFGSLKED
Sequence of UniProt Q14191 (Q14191 whole entry, looked up): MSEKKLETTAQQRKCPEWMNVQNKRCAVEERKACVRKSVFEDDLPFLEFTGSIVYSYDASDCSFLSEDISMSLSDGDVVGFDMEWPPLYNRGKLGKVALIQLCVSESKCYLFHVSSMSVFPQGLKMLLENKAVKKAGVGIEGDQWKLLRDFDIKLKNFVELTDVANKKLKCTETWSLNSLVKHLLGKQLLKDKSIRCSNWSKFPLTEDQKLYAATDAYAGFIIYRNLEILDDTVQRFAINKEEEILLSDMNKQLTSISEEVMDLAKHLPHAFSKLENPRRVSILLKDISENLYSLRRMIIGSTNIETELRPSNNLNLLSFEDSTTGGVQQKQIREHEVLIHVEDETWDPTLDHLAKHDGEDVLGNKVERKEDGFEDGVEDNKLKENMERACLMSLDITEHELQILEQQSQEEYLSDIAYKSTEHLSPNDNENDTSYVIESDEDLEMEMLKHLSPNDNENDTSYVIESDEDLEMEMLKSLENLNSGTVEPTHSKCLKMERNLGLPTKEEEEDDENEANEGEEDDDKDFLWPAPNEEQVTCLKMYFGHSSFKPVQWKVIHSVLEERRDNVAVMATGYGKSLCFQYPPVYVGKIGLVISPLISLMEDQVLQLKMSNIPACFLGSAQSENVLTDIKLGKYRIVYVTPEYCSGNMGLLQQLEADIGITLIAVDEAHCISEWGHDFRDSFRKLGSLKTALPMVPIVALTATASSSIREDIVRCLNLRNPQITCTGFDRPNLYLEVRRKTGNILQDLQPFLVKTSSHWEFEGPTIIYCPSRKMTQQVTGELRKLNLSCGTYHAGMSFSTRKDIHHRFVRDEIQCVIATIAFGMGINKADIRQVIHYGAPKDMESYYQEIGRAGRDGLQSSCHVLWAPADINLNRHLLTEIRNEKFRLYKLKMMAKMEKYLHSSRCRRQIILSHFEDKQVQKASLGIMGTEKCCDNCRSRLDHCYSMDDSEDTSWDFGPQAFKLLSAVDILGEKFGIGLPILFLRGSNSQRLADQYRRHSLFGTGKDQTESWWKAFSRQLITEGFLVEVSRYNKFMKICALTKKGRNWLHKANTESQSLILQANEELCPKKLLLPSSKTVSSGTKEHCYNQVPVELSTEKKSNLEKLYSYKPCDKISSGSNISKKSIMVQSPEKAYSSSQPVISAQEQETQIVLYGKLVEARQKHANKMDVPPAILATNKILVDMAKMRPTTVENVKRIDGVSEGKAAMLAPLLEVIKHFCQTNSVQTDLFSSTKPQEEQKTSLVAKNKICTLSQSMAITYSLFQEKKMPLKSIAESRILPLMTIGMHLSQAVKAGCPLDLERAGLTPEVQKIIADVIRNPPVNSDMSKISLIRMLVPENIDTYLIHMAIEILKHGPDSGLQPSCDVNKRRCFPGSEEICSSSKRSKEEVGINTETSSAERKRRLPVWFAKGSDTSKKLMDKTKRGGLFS
Sequence of UniProt Q9UBW7 (Q9UBW7 whole entry, looked up): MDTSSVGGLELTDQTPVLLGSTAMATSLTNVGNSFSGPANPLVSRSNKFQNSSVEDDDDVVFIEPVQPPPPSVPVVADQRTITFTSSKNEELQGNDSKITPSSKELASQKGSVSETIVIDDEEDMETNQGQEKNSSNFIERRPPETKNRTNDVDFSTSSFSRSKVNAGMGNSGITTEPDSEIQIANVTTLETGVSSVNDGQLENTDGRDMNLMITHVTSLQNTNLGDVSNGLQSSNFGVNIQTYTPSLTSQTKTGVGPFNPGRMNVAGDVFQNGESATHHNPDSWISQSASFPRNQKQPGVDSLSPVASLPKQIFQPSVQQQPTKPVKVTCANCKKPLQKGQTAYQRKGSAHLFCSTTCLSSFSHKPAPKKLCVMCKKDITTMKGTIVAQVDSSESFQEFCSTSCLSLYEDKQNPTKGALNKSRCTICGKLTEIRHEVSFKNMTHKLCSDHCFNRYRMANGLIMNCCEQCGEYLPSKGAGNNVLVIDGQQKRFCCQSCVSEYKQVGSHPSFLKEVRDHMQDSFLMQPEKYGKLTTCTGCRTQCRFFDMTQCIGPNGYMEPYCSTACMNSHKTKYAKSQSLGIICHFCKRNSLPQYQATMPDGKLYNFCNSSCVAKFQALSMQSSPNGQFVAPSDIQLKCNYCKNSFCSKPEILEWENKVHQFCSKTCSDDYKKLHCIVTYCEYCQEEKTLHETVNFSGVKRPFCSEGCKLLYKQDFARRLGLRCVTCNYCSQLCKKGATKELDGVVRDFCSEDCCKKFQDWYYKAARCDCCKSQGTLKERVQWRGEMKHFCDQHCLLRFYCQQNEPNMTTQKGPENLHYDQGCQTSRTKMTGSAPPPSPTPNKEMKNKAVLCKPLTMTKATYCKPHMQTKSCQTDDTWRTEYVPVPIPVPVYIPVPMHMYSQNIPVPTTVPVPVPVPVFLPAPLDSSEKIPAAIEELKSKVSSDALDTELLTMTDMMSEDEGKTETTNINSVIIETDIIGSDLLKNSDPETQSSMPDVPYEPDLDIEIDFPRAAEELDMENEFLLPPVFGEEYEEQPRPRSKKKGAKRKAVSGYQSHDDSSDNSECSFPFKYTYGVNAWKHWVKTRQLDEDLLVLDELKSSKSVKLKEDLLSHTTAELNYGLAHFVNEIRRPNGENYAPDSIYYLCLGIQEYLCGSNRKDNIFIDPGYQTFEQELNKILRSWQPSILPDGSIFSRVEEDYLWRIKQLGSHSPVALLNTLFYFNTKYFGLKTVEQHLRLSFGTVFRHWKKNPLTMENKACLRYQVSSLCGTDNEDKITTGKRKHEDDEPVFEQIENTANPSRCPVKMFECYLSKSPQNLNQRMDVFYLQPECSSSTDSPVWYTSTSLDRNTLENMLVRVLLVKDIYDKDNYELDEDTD
Sequence of UniProt Q5SVZ6 (Q5SVZ6 whole entry, looked up): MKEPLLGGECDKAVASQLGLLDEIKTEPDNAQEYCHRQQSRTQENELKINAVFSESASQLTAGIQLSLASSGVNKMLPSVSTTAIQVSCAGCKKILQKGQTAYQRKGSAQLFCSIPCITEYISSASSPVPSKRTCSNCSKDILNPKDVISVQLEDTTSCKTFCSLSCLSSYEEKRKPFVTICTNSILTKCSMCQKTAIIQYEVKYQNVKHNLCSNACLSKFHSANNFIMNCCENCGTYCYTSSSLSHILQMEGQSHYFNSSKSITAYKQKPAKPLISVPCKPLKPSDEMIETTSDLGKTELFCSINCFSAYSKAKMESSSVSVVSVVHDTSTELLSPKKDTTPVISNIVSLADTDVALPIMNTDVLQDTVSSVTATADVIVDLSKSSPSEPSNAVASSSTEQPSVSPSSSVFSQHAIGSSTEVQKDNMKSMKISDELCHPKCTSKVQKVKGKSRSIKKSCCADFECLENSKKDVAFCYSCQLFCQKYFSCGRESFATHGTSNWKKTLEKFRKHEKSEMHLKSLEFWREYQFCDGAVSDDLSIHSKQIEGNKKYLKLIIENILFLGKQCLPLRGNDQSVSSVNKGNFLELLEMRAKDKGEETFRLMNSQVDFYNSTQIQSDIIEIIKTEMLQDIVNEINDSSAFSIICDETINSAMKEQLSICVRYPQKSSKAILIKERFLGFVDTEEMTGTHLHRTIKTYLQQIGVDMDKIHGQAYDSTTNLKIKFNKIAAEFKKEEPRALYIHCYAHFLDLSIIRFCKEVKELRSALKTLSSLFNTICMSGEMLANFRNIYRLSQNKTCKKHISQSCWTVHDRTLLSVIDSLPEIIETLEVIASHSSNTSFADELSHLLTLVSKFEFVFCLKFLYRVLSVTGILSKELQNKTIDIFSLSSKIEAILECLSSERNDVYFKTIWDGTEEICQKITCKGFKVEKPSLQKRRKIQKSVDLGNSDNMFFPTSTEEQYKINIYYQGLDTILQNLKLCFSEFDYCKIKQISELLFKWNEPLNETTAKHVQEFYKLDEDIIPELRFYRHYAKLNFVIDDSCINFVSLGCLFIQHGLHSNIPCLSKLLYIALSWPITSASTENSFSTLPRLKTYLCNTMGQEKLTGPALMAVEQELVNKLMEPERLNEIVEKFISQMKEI
Sequence of UniProt Q9UL40 (Q9UL40 whole entry, looked up): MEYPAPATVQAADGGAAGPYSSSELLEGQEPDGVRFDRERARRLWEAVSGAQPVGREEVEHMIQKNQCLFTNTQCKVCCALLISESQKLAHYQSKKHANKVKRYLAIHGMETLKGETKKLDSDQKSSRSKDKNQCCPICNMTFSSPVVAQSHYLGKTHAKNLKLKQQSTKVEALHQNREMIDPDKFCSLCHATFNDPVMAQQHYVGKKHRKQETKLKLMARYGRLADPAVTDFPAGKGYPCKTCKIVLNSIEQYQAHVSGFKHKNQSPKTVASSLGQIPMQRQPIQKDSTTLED

Compound in the first test: O=C(O)c1ccc2c(c1)nc(Nc1cccc(Cl)c1)c1ccncc12 [silmitasertib]
Put plainly: log2 fold change, soluble protein after heating vs DMSO (PISA); higher = thermal stabilisation; K562 lysate, 10 uM; active = over 0.2 and 3.5 SD of the protein, either way, in both replicates (recomputed). In a few lines:
(§1)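 Thermal stability, expressed as log-two fold change relative to solvent controls, is given from duplicates. Crude K562 extract in PBS pH 7.4 with 1 mM MgCl2, at 1 mg/mL protein, was treated with 10 μM compound for 30 min and heated in aliquots for 3 min across 48°C-58°C. After pooling, adjustment to 0.5% NP-40 at 4°C and centrifugation at 21,000xg for 90 min, supernatant protein was measured by TMTpro 16plex LC-MS/MS with channel sums equalised.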
Consider ZYG11A (UniProt Q6WRX3), for which the log2 fold change is 0.17 (inactive).
Turning to WRNIP1 (UniProt Q96S55), the log2 fold change is 0 (inactive).
As to ZMYM1 (UniProt Q5SVZ6), the log2 fold change was 0.042 (inactive).
As for WIPI1 (UniProt Q5MNZ9), the log2 fold change is -0.051 (inactive).
As for ZMYM4 (UniProt Q5VZL5), the log2 fold change is -0.016 (inactive).
As to XPO6 (UniProt Q96QU8), the log2 fold change was 0.049 (inactive).
Regarding ZNF346 (UniProt Q9UL40), the log2 fold change was 0.018 (inactive).
As for ZC3H11A (UniProt O75152), the log2 fold change was -0.026 (inactive).
Take WAC isoform 5 (UniProt Q9BTA9): the log2 fold change was 0.351 (inactive).
Take UNC45A (UniProt Q9H3U1): the log2 fold change is 0.011 (inactive).
In the case of UNC13A (UniProt Q9UPW8), the log2 fold change was 0.078 (inactive).
Regarding YBEY (UniProt P58557), the log2 fold change was 0.063 (inactive).
Still for that read-out and setting: for UQCRC2 (UniProt P22695) the value was -0.013 (inactive); for ZNF281 (UniProt Q9Y2X9), -0.084 (inactive).
The same measure, in the same setting: the figure for WRN (UniProt Q14191) is 0.035 (inactive); for WAS (UniProt P42768) it is 0.025 (inactive); for UTRN isoform 2 (UniProt P46939) it is -0.144 (inactive).
Turning to XAB2 (UniProt Q9HCS7), the log2 fold change is 0.005 (inactive).
With VASN (UniProt Q6EMK4), the log2 fold change is -0.263 (inactive).
With VANGL1 (UniProt Q8TAA9), the log2 fold change is 0.159 (inactive).
As to USP22 (UniProt Q9UPT9), the log2 fold change was -0.045 (inactive).
Regarding WDR77 (UniProt Q9BQA1), the log2 fold change was 0.041 (inactive).
Regarding ZMYM2 (UniProt Q9UBW7), the log2 fold change is 0.034 (inactive).
For VARS (UniProt P26640), the log2 fold change is 0.063 (inactive).
Same read-out and setting: for VPS35L (UniProt Q7Z3J2) the value was 0.027 (inactive).
For the target VPS54 (UniProt Q9P1Q0), the log2 fold change was -0.001 (inactive).

Compound in a further test: O=C1NC(=O)C(c2cnc3ccccn23)=C1c1cn2c3c(cc(F)cc13)CN(C(=O)N1CCCCC1)CC2
The test is described as above. In a few lines:
as §1
As for WRNIP1 (UniProt Q96S55), the log2 fold change was -0.046 (inactive).
On to ZMYM1 (UniProt Q5SVZ6), for which the log2 fold change was -0.004 (inactive).
In the case of UNKL (UniProt E9PDK2), the log2 fold change is 0.003 (inactive).
Turning to WIPI1 (UniProt Q5MNZ9), the log2 fold change was 0.026 (inactive).
For ZMYM4 (UniProt Q5VZL5), the log2 fold change is 0.009 (inactive).
In the case of XPO6 (UniProt Q96QU8), the log2 fold change is -0.031 (inactive).
ZNF346 (UniProt Q9UL40): the log2 fold change is -0.05 (inactive).
Regarding ZC3H11A (UniProt O75152), the log2 fold change is 0.062 (inactive).
As to ZNF652 (UniProt Q9Y2D9), the log2 fold change is -0.042 (inactive).
ZDHHC17 (UniProt Q8IUH5): the log2 fold change is -0.067 (inactive).
As for UNC45A (UniProt Q9H3U1), the log2 fold change is 0.008 (inactive).
Take ZSCAN26 (UniProt Q16670): the log2 fold change is -0.024 (inactive).
Consider UQCRC2 (UniProt P22695), for which the log2 fold change was 0.03 (inactive).
As for ZNF281 (UniProt Q9Y2X9), the log2 fold change is -0.072 (inactive).
As to WRN (UniProt Q14191), the log2 fold change is -0.013 (inactive).
In the case of XAB2 (UniProt Q9HCS7), the log2 fold change was -0.023 (inactive).
As for VANGL1 (UniProt Q8TAA9), the log2 fold change is -0.031 (inactive).
In the case of USP22 (UniProt Q9UPT9), the log2 fold change is 0.001 (inactive).
As to WDR77 (UniProt Q9BQA1), the log2 fold change is -0.01 (inactive).
On to ZMYM2 (UniProt Q9UBW7), for which the log2 fold change was 0.019 (inactive).
Turning to VARS (UniProt P26640), the log2 fold change is 0.022 (inactive).
Consider VPS35L (UniProt Q7Z3J2), for which the log2 fold change was -0.006 (inactive).
On to VPS54 (UniProt Q9P1Q0), for which the log2 fold change was 0.002 (inactive).

Compound in the next test: c1cn2cc(-c3ccc4cn[nH]c4c3)nc(Nc3ccc(N4CCOCC4)cc3)c2n1 [entospletinib]
The test is described as above. In a few lines: as §1
Turning to WRNIP1 (UniProt Q96S55), the log2 fold change was -0.02 (inactive).
For the target ZMYM1 (UniProt Q5SVZ6), the log2 fold change was 0.021 (inactive).
Consider UNKL (UniProt E9PDK2), for which the log2 fold change was 0.108 (inactive).
On the same count and under the same terms, the figure for WIPI1 (UniProt Q5MNZ9) is -0.001 (inactive); for ZMYM4 (UniProt Q5VZL5) it is -0.013 (inactive); for XPO6 (UniProt Q96QU8) it is -0.027 (inactive).
On the same count and under the same terms, the figure for ZNF346 (UniProt Q9UL40) is 0.02 (inactive).
On to ZC3H11A (UniProt O75152), for which the log2 fold change is -0.009 (inactive).
As for ZDHHC17 (UniProt Q8IUH5), the log2 fold change is 0.009 (inactive).
For the target UNC45A (UniProt Q9H3U1), the log2 fold change was 0.01 (inactive).
Regarding ZSCAN21 (UniProt Q9Y5A6), the log2 fold change is -0.208 (inactive).
With YBEY (UniProt P58557), the log2 fold change was 0.029 (inactive).
Same read-out and setting: for UQCRC2 (UniProt P22695) the value was 0.007 (inactive); for WRN (UniProt Q14191), -0.005 (inactive); for WAS (UniProt P42768), -0.055 (inactive).
Consider UTRN isoform 2 (UniProt P46939), for which the log2 fold change was -0.424 (inactive).
Still for that read-out and setting: the figure for XAB2 (UniProt Q9HCS7) is -0.006 (inactive); for VASN (UniProt Q6EMK4) it is -0.027 (inactive).
With VANGL1 (UniProt Q8TAA9), the log2 fold change is -0.009 (inactive).
Take USP22 (UniProt Q9UPT9): the log2 fold change was 0.059 (inactive).
Regarding WDR77 (UniProt Q9BQA1), the log2 fold change is 0.006 (inactive).
On the same count and under the same terms, the figure for ZMYM2 (UniProt Q9UBW7) is 0.069 (inactive); for VARS (UniProt P26640) it is 0.024 (inactive); for VPS35L (UniProt Q7Z3J2) it is 0.015 (inactive).
VPS54 (UniProt Q9P1Q0): the log2 fold change is 0.007 (inactive).
